The record followed here is publication PMC7862700, “An all-to-all approach to the identification of sequence-specific readers for epigenetic DNA modifications on cytosine”.

Holding throughout (test): DAPPL (digital affinity profiling via proximity ligation, sequencing); 10 mM Tris-HCl pH 7.5, 50 mM NaCl, 1 mM DTT, 4% glycerol, room temperature, 30 min; GST-TFs on glutathione beads, 16-mer random dsDNA library, 0.1% formaldehyde crosslink after washing; high values mean tight binding
One test concerns the target T1, FEV (Homo sapiens, UniProt Q99581 1-238).
T1 sequence: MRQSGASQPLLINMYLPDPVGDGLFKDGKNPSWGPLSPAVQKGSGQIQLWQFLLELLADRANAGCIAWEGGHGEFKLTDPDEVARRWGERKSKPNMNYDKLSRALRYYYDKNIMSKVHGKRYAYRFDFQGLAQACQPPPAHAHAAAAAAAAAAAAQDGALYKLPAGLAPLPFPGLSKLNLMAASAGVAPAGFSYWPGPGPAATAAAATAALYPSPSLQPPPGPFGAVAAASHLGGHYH
The settings on record: protein: recombinant; tags: N-terminal GST; dsDNA, one strand shown. The essentials: (§1)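 Binding signal is each hexamer's read frequency for a factor divided by its frequency in the tag-only sample. The factors were GST-fused human transcription factors from yeast, captured on glutathione beads, DNA-barcoded and pooled with that sample. Pools were incubated with 200 nmole of a random double-stranded 16-mer DNA library in Tris/NaCl/DTT/glycerol buffer at room temperature for 30 min, then washed, crosslinked with 0.1% formaldehyde, proximity-ligated with BsaI/T4 ligase (1 h, 37 °C), PCR-amplified and sequenced on an Illumina NextSeq500.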

A further test has as its target ETV5 (Homo sapiens, UniProt P41161 1-510). The note with it: protein: recombinant; tags: N-terminal GST; dsDNA, one strand shown. In short, it runs like this: as §1
Another test has as its target HSF1 (Homo sapiens, UniProt Q00613 1-529). The settings on record: protein: recombinant; tags: N-terminal GST; chain copies: 3; dsDNA, one strand shown. The essentials:
as §1

A further test deals with T2, SPIC (Homo sapiens, UniProt Q8N5J4 1-248).
T2 sequence: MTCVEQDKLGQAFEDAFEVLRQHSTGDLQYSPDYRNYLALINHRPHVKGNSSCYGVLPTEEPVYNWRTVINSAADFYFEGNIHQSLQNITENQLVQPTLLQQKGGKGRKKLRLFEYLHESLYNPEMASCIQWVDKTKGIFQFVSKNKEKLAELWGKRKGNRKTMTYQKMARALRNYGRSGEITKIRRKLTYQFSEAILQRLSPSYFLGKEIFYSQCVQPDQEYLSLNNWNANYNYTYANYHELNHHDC
The settings on record: protein: recombinant; tags: N-terminal GST; dsDNA, one strand shown. The essentials:
as §1

A further test concerns the target ELF4 (Homo sapiens, UniProt Q99607 1-663). The note with it: protein: recombinant; tags: N-terminal GST; dsDNA, one strand shown. In short, it runs like this: as §1
The target of a further test is T3, ELK4 (Homo sapiens, UniProt P28324-2 1-405).
T3 sequence: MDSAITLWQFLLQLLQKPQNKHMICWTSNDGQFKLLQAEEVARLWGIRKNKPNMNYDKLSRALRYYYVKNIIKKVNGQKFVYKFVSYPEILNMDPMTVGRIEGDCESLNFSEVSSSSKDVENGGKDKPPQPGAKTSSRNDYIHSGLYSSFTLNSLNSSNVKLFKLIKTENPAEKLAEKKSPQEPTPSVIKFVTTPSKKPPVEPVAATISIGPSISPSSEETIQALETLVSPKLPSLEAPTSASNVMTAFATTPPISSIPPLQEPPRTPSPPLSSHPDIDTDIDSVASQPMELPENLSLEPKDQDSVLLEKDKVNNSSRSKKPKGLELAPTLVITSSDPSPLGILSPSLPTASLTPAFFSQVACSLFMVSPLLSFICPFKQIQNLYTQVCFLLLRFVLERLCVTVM
The settings on record: protein: recombinant; tags: N-terminal GST; dsDNA, one strand shown. The essentials:
as §1

The target in a further test is T4, ETV2 (Homo sapiens, UniProt O00321 1-342).
T4 sequence: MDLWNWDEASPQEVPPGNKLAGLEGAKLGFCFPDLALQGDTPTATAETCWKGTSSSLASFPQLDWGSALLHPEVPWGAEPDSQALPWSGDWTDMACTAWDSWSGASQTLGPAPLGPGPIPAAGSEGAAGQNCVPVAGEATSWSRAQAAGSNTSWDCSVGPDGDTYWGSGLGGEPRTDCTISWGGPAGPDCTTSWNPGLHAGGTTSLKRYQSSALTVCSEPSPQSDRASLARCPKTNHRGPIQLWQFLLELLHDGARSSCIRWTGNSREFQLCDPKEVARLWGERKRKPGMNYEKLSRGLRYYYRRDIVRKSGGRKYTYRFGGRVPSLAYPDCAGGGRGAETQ
The note with it: protein: recombinant; tags: N-terminal GST; dsDNA, one strand shown. The essentials: as §1

A further test concerns the target T5, ELF3 (Homo sapiens, UniProt P78545 1-371).
T5 sequence: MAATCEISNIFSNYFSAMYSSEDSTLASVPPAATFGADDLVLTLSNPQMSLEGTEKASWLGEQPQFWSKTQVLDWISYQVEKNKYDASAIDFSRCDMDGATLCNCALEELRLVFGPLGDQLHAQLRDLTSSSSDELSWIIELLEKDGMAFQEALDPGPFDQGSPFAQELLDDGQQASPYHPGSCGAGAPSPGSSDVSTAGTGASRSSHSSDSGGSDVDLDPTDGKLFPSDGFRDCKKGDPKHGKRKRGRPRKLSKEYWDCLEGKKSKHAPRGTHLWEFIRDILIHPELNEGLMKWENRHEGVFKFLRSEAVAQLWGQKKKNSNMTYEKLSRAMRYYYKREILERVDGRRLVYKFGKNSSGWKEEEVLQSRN
The note with it: protein: recombinant; tags: N-terminal GST; dsDNA, one strand shown. The essentials:
as §1

A further test concerns the target CRX (Homo sapiens, UniProt O43186 1-299). The note with it: protein: recombinant; tags: N-terminal GST; dsDNA, one strand shown. The essentials:
as §1

The target of a further test is ETV1 (Homo sapiens, UniProt P50549 1-477). The settings on record: protein: recombinant; tags: N-terminal GST; dsDNA, one strand shown. In short, it runs like this: as §1
The target in a further test is T6, ERF (Homo sapiens, UniProt P50548 1-548).
T6 sequence: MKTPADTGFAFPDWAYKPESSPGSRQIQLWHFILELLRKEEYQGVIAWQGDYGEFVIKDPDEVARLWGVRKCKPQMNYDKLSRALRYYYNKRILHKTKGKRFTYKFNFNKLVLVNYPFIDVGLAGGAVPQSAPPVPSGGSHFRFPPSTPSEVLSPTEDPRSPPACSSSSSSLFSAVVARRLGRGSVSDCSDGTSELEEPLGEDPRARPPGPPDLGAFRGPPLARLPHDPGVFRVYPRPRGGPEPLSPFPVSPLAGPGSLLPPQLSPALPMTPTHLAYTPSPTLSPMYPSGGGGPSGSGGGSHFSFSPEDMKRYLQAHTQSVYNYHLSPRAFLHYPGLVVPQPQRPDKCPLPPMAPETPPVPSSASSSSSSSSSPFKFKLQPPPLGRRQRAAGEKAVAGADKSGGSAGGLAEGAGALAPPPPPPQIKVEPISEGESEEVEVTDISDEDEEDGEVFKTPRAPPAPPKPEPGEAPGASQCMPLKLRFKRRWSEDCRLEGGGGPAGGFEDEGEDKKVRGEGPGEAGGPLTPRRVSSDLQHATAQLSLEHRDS
The settings on record: protein: recombinant; tags: N-terminal GST; dsDNA, one strand shown. In short, it runs like this:
as §1

Another test concerns the target T7, ETV3L (Homo sapiens, UniProt Q6ZN32 1-361).
T7 sequence: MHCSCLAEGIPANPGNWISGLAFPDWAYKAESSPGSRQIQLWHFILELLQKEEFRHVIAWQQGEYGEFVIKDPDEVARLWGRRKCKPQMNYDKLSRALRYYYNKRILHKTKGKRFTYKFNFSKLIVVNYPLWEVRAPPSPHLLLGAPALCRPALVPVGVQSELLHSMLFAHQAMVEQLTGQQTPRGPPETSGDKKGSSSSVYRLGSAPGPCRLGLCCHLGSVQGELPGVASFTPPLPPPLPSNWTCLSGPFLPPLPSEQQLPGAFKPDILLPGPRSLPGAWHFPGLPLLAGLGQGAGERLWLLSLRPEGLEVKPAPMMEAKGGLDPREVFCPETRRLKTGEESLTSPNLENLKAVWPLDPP
The note with it: protein: recombinant; tags: N-terminal GST; dsDNA, one strand shown. In short, it runs like this:
as §1

A further test has as its target T8, ETS2 (Homo sapiens, UniProt P15036 1-469).
T8 sequence: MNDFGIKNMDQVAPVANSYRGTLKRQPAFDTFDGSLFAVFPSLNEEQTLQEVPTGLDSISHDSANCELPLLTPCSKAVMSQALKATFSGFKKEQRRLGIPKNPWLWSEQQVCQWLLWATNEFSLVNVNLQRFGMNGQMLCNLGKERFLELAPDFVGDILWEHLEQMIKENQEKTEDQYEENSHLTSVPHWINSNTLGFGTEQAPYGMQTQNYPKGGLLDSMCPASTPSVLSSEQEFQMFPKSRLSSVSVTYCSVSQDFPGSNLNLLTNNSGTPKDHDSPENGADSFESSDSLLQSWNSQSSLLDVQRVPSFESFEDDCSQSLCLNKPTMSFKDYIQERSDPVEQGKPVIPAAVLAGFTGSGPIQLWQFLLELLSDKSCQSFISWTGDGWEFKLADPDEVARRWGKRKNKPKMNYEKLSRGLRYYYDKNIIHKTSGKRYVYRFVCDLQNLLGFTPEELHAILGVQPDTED
The settings on record: protein: recombinant; tags: N-terminal GST; dsDNA, one strand shown. The essentials: as §1

A further test concerns the target T9, SPDEF (Homo sapiens, UniProt O95238 1-335).
T9 sequence: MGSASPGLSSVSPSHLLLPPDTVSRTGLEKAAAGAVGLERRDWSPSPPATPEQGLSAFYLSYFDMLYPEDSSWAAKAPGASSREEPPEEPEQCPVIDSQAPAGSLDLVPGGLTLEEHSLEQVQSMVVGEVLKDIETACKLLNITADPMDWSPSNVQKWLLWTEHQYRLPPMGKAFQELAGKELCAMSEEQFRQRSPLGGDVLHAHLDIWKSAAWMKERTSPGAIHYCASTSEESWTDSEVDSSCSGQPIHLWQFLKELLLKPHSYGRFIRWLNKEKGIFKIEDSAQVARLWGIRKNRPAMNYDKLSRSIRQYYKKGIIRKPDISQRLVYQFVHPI
The settings on record: protein: recombinant; tags: N-terminal GST; dsDNA, one strand shown. The essentials: as §1

A further test concerns the target T10, ETV7 (Homo sapiens, UniProt Q9Y603 1-341).
T10 sequence: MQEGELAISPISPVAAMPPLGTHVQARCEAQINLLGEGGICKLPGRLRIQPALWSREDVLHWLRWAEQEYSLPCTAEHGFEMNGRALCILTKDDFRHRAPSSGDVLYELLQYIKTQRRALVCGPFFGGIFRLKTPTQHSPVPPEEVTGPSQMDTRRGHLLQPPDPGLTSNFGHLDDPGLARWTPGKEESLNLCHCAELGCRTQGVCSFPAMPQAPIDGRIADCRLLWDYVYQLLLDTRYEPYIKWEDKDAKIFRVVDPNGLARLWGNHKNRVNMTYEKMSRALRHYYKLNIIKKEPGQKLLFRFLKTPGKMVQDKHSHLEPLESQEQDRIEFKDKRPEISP
The note with it: protein: recombinant; tags: N-terminal GST; dsDNA, one strand shown. In short, it runs like this: as §1

The target of the next test is T11, ELF5 (Homo sapiens, UniProt Q9UKW6-2 1-255).
T11 sequence: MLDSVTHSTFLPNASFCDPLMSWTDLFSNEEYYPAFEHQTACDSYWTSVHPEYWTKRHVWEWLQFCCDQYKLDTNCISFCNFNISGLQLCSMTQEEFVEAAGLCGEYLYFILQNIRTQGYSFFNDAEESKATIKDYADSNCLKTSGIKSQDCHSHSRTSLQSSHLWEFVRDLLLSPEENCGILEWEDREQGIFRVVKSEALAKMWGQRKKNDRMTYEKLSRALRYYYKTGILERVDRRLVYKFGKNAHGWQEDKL
The note with it: protein: recombinant; tags: N-terminal GST; dsDNA, one strand shown. In short, it runs like this:
as §1

In a further test the target is T12, ETV3 (Homo sapiens, UniProt P41162-2 1-143).
T12 sequence: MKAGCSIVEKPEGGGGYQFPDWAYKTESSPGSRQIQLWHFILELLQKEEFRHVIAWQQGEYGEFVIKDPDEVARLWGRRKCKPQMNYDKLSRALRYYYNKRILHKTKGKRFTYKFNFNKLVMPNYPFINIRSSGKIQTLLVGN
The note with it: protein: recombinant; tags: N-terminal GST; dsDNA, one strand shown. In short, it runs like this:
as §1

The next test concerns the target ETV6 (Homo sapiens, UniProt P41212 1-452). The settings on record: protein: recombinant; tags: N-terminal GST; dsDNA, one strand shown. The essentials: as §1

Sequence of ETV6 (P41212 whole entry): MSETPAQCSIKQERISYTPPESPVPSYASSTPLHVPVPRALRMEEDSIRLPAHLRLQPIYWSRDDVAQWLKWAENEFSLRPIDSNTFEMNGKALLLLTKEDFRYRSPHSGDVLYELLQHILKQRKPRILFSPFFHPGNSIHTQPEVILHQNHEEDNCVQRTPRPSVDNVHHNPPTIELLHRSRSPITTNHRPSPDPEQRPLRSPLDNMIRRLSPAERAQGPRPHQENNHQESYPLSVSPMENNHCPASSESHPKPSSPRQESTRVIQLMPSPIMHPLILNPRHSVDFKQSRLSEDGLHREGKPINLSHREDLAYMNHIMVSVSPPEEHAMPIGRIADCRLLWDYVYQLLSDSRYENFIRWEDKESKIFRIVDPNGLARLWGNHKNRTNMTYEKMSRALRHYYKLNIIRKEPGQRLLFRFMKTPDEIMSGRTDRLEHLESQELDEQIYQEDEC
Sequence of ETV5 (P41161 whole entry): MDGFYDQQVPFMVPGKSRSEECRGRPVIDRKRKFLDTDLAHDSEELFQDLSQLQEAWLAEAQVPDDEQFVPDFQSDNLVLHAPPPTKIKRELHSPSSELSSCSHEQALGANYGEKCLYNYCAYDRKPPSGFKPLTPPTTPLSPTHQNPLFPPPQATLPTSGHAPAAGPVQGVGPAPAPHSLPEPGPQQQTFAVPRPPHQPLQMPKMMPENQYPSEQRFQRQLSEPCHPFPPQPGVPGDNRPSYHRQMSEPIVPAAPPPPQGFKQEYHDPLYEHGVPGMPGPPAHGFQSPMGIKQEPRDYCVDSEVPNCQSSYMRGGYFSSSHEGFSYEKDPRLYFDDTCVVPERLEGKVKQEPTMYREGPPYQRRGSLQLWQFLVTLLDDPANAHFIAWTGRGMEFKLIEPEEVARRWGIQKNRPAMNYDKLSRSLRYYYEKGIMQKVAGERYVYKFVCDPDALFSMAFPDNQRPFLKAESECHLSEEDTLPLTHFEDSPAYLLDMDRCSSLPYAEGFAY
Sequence of CRX (O43186 whole entry): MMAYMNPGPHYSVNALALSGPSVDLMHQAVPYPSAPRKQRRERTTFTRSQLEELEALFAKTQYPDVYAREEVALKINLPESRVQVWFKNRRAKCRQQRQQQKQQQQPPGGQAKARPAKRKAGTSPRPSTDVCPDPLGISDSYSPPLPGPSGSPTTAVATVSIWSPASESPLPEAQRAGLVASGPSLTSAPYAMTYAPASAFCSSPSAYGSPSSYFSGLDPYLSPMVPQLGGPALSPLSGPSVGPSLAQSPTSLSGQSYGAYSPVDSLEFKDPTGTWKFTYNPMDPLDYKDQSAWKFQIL
Sequence of ETV1 (P50549 whole entry): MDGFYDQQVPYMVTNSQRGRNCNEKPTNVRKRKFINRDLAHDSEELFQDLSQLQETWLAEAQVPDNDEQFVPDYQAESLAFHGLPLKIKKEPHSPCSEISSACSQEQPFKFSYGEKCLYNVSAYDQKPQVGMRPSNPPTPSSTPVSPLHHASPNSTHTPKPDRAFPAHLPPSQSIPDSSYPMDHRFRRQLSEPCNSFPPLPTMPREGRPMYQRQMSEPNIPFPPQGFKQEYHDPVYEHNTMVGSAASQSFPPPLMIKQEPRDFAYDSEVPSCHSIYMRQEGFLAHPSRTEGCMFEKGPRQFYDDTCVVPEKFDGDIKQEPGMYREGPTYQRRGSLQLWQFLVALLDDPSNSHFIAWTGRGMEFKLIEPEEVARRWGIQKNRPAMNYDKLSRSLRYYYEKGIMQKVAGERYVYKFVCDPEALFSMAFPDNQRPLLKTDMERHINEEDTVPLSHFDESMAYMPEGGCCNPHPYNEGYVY
Sequence of ELF4 (Q99607 whole entry): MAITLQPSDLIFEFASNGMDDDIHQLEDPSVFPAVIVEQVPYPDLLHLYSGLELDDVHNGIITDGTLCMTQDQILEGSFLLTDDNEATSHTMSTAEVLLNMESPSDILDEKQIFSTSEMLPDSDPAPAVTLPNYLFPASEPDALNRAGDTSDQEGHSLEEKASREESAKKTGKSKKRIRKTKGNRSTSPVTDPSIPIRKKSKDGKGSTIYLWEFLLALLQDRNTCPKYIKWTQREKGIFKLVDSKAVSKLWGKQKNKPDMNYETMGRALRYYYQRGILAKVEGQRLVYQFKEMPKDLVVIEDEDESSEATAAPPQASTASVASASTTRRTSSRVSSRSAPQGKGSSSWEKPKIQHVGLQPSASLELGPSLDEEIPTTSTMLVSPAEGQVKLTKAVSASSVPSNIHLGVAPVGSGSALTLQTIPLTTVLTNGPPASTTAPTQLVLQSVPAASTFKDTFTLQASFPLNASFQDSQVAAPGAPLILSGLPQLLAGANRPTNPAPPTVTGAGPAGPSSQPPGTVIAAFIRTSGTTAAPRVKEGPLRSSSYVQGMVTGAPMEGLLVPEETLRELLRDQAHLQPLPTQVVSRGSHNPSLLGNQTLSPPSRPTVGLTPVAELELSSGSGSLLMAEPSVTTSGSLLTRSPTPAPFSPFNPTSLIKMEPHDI
Sequence of HSF1 (Q00613 whole entry): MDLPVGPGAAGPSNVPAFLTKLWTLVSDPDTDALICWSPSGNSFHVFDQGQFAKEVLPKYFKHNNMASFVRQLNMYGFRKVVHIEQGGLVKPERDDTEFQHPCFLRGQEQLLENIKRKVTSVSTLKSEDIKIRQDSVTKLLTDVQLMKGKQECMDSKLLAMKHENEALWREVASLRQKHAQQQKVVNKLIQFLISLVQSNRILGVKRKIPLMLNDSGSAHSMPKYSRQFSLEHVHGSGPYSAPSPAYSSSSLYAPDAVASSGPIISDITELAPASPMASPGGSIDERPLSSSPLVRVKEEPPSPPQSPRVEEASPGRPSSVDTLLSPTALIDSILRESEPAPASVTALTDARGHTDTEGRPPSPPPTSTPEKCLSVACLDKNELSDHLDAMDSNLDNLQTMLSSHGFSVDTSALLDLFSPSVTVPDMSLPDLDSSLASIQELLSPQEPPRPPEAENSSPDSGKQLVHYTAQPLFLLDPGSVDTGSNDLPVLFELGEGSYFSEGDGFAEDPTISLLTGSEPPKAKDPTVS

With CTGGAA, the binding signal is 1.2 fold enrichment (6-mer frequency, TF over GST control) with FEV; 1.29 fold enrichment (6-mer frequency, TF over GST control) with ETV5; 4.43 fold enrichment (6-mer frequency, TF over GST control) with HSF1; 1.2 fold enrichment (6-mer frequency, TF over GST control) with SPIC; 1.23 fold enrichment (6-mer frequency, TF over GST control) with ELF4; 1.08 fold enrichment (6-mer frequency, TF over GST control) in the test with ELK4. In addition, the binding signal with ETV2 was 1.43 fold enrichment (6-mer frequency, TF over GST control); with ELF3, 1.11 fold enrichment (6-mer frequency, TF over GST control); in the test with CRX, 1.89 fold enrichment (6-mer frequency, TF over GST control); with ETV1 it was 1.32 fold enrichment (6-mer frequency, TF over GST control); in the test with ERF, 1.26 fold enrichment (6-mer frequency, TF over GST control); with ETV3L, 1.36 fold enrichment (6-mer frequency, TF over GST control). Further, the binding signal with ETS2 was 1.3 fold enrichment (6-mer frequency, TF over GST control); in the test with SPDEF, 1.16 fold enrichment (6-mer frequency, TF over GST control); in the test with ETV7, 1.32 fold enrichment (6-mer frequency, TF over GST control); with ELF5, 1.34 fold enrichment (6-mer frequency, TF over GST control); with ETV3 it was 1.27 fold enrichment (6-mer frequency, TF over GST control); with ETV6 it was 1.34 fold enrichment (6-mer frequency, TF over GST control).
